Assay outcomes deposited in PubChem BioAssay by several laboratories.
PAX8 reporter: PAX8 transcriptional activity inhibition. RMG-I TPO-luciferase reporter, SteadyGlo, 24 h. inhibition, % at 12.6 µM. 1.2% of 360,000 active;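 active = mean replicate inhibition at least 60% with every replicate also reaching 60%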;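 note: luciferase light reporting Pax8 driven TPO promoter activity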
TROY NFkB inh: inhibitors of TROY-dependent NF-kB signaling | Q293 LMP1-TROYcd NF-kB luciferase reporter, 4 h | inhibition, % at 10 µM | 0.98% of 360,000 active;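 active = compounds whose plate-normalised and pattern-corrected inhibition of the luciferase reporter signal at the single screening dose is 50% or more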
TWEAK-Fn14 inh: inhibitors of TWEAK-Fn14 interaction signaling. inhibition, % at 10 µM. 2% of 360,000 active. TWEAK-stimulated Fn14 reporter cells, luciferase luminescence, 8 h; in the data active = inhibition above about 50%
LGR2 inh: blocks bursicon-induced cAMP signaling via Drosophila LGR2; HEK293 LGR2, CRE-luciferase, bursicon-stimulated, 4 h; inhibition, % at 9.99 µM; 0.35% of 380,000 active;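 active = drop in luminescence signal, shown as inhibition above about 50% in the replicate tests, limit read from the data, passing the limit was not always enough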;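 note: agonist challenge used bursicon conditioned medium at about half maximal strength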
EWS-Fli block: inhibitors of EWS/Fli oncoprotein transcriptional activity; A673 NR0B1-luciferase reporter, viability-normalised; inhibition, % at 12.6 µM; 0.67% of 350,000 active;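 active = mean inhibition of at least 50% after viability correction, with every replicate also passing that limit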;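 note: firefly luciferase signal divided by Alamar Blue viability fluorescence both relative to DMSO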
EBV LMP1 NFkB: Epstein-Barr LMP1 NF-kappaB reporter inhibition. 0.69% of 350,000 active. AID 504558. LMP1-induced NF-kappaB luciferase reporter cells, luminescence. inhibition, % at 12.5 µM; in the data active = inhibition above about 41%
A number is an active result; 0 = inactive; - = no result shown; ! = not active in a repeat. In the library only some 3.1% were active in any assay of this set; here they are far more common.

SMILES	PAX8 reporter	TROY NFkB inh	TWEAK-Fn14 inh	LGR2 inh	EWS-Fli block	EBV LMP1 NFkB
O=C(NCc1cccc(Cl)c1)c1ccc(S(=O)(=O)Nc2cccc(C(F)(F)F)c2)cc1	0	55.2	0	0	-	0
Cc1ccccc1-n1nnnc1Sc1nnnn1-c1ccccc1	-	0	88	-	-	55
O=C(C[C@H]1CC[C@H]2[C@@H](COC[C@@H](O)CN2Cc2ccc(Oc3ccccc3)cc2)O1)N1CCCCC1	100	-	-	0	0	-
N=C1S/C(=C\c2ccccc2F)C(=O)N1c1ccc(F)cc1	0	0	0	0	0	0
COc1ccc(CN(C)C[C@@H]2Oc3c(NC(=O)Nc4c(C)noc4C)cccc3C(=O)N([C@H](C)CO)C[C@H]2C)cc1	0	-	-	0	0	-
O=C(Nc1nc2ccc(F)cc2s1)C1CC(=O)N(c2ccc3c(c2)OCCO3)C1 (stereo not drawn)	0	0	55	0	0	0
CCCNC(=O)C[C@H]1CC[C@@H]2[C@@H](COc3ccc(NC(=O)NCCC)cc3C(=O)N2C)O1	-	-	-	0	0	-
C[C@@H]1CCCCO[C@@H](CN(C)C(=O)Nc2ccccc2)[C@H](C)CN([C@H](C)CO)C(=O)c2cc(NC(=O)c3ccncc3)ccc2O1	0	-	-	0	0	-
O=C1ON=C(c2ccccc2[N+](=O)[O-])/C1=C/c1cccc([N+](=O)[O-])c1O	0	0	0	0	0	71
CCc1ccc2oc(-c3ccc(OC)cc3)cc(=Nc3cccc(C(=O)O)c3)c2c1	0	65	85	84	0	0
CCOC(=O)/C(=N/Nc1ccc(OC)cc1)Sc1nnc(CCc2ccccc2)n1-c1ccccc1	0	68	51	0	0	0
Cc1ccc(NC(=O)C2CC(=O)N/C(=N/N=C/c3ccco3)S2)cc1 (stereo not drawn)	0	0	0	0	-	0
CC1CCCN(c2ncnc3c2cnn3-c2ccccc2)C1 (stereo not drawn)	0	80	92	84	69	0
COc1cccc(CC(=O)NNC(=O)c2ccc3c(c2)OCO3)c1	0	0	0	0	0	45
CC1(C)CCN2CCC(C)(C)c3c(O)ccc1c32	84	0	64	0	0	0
Cn1cccc1-c1cc(C(=O)N/N=C/c2ccccc2Cl)[nH]n1	0	0	0	0	-	0
CCC1C/C(=C\c2cccnc2)C(=O)/C(=C/c2cccnc2)C1 (stereo not drawn)	89	59	105	-	54	93
N#Cc1c(N)n(C2CCCCC2)c2nc3ccccc3nc12	-	72	0	0	-	0
C[C@@H]1CN([C@H](C)CO)C(=O)Cc2cc(NC(=O)Nc3ccc(F)cc3)ccc2O[C@H]1CN(C)C(=O)NC1CCCCC1	0	-	-	0	0	-
Cc1ccc(NC(=O)c2cc3c(s2)CCCC3)cc1S(=O)(=O)Nc1ccccc1Cl	0	0	78.5	0	-	0
Cc1ccc(-c2ccc3c(c2)O[C@H](CN(C)Cc2ccccn2)[C@@H](C)CN([C@H](C)CO)S3(=O)=O)cc1	-	-	-	0	63	-
Cn1c(=O)[nH]c(=O)c2c1nc(N1CCNCC1)n2Cc1ccccc1	0	0	0	0	0	0
COc1cc(C(=O)Oc2ccccc2/C=N/NC(=O)c2ccc(C)c(Cl)c2)cc(OC)c1OC	0	0	0	0	-	57
Cc1ccccc1-c1ccc2c(c1)O[C@H](CN(C)C(=O)Nc1ccc(C(F)(F)F)cc1)[C@H](C)CN([C@@H](C)CO)S2(=O)=O	77	-	-	0	0	-
CNC(=O)c1sc(N2N=C3/C(=C\c4ccccc4)CCCC3C2c2ccccc2)nc1C (stereo not drawn)	0	0	84	0	0	0
SMILES	PAX8 reporter	TROY NFkB inh	TWEAK-Fn14 inh	LGR2 inh	EWS-Fli block	EBV LMP1 NFkB
C=CCN1C(=O)[C@]2(O[C@H](CCO)[C@@H]([Si](C)(C)c3ccc(OC)cc3)[C@@H]2C)c2ccccc21	94	-	-	-	0	-
CN(C)S(=O)(=O)c1cccc(-c2nn(-c3ccccc3)cc2/C=C2\SC(=S)NC2=O)c1	0	67	64	0	0	0
COc1ccc(C2C(C(=O)c3ccccc3)=C(C)Nc3nc4ccccc4n32)c(OC)c1 (stereo not drawn)	0	53	76	-	0	0
C[C@@H]1CN([C@H](C)CO)C(=O)c2cc(C#CC3CCCCC3)cnc2O[C@H]1CN(C)C(=O)NC1CCCC1	-	-	-	0	0	-
CCN(CC)c1nc(Nc2ccccc2)nc(Oc2ccc(C(=O)OC)cc2)n1	-	0	0	-	-	0
Cc1ccc(NS(=O)(=O)c2ccc(Cl)s2)nc1	0	0	0	0	0	0
COc1ccc(-n2c(-c3ccc(Cl)cc3)c[n+]3c2CCc2ccccc2-3)cc1	93.6	0	0	0	0	0
CCOc1cc2c3c(c1)C(C)=CC(C)(C)N3C(=O)C2=O	0	0	0	0	0	0
CCCCNC(=S)N/N=C/c1cccc(OCC)c1O	0	0	0	0	0	0
CC(C)c1ccc(C2C3=C(COC3=O)Nc3cc4c(cc32)OCO4)cc1 (stereo not drawn)	79	0	0	0	0	0
O=C(c1ccccc1)N1CC[C@@H]2[C@H](CO)Nc3ccc(C#Cc4cccc(F)c4)cc3[C@@H]21	0	-	-	0	0	-
O=C(Nc1ccccc1)C1=C[C@H](c2ccc(C(F)(F)F)cc2)C[C@H](OCCCCO)O1	87!	0	0	0	0	0
COC(=O)C1=C(CN2CCc3ccccc32)NC(=O)NC1c1cc(C)ccc1C (stereo not drawn)	-	0	0	-	-	0
Cn1nnnc1SCc1ccc(C(=O)Nc2nccs2)cc1	-	0	0	-	-	0
COc1ccc(NC(=O)N(C)C[C@@H]2Oc3ccc(NC(=O)NC(C)C)cc3CC(=O)N([C@@H](C)CO)C[C@H]2C)cc1	0	-	-	0	0	-
O=S(=O)(NCC(Nc1ccc(Cl)cc1)c1ccccc1)c1ccc(Cl)cc1 (stereo not drawn)	0	51	69	0	0	0
Cc1ccc(C(=O)N2CCc3ccccc32)cc1C	0	0	0	0	0	0
